Screening data deposited in PubChem BioAssay by several laboratories.
Mtb UGM inh: inhibitors of M. tuberculosis UDP-galactopyranose mutase; P9WIQ1; purified UGM, fluorescence polarization probe displacement; inhibition, % at 10 µM; 320,000 tested, 0.06% active; AID 504406; in the data active = inhibition above about 10%, passing the limit was not always enough; inconclusive = no clear call, values can overlap the other calls
Mtb FBA inh: inhibitors of M. tuberculosis fructose-bisphosphate aldolase. purified M. tuberculosis FBA, fluorescence read-out. inhibition, % at 1 µM. 360,000 tested, 2.3% active; in the data active = inhibition above about 27%;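 note: 0% = vehicle and 100% = reference inhibitor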
Mtb betalactam: beta-lactam sensitization of Mtb H37Rv | M. tuberculosis H37Rv growth with meropenem, percent inhibition | inhibition, % at 25 µM | 330,000 tested, 0.27% active | AID 434955;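 note: growth measured after seven days incubation then overnight dye step; 0% = bacteria only wells and 100% = bacteria with antibiotic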
RecA splice inh: blocks M. tuberculosis RecA intein splicing. inhibition, % (no concentration beside the values). AID 2221. 290,000 tested, 0.75% active. cell-free RecA intein splicing, fluorescence; in the data active = inhibition above about 30%; inconclusive = no clear call, values can overlap the other calls;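 note: 0% = vehicle wells and 100% = reference inhibitor control wells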
Target sequence (P9WHJ3 whole entry, looked up, canonical isoform): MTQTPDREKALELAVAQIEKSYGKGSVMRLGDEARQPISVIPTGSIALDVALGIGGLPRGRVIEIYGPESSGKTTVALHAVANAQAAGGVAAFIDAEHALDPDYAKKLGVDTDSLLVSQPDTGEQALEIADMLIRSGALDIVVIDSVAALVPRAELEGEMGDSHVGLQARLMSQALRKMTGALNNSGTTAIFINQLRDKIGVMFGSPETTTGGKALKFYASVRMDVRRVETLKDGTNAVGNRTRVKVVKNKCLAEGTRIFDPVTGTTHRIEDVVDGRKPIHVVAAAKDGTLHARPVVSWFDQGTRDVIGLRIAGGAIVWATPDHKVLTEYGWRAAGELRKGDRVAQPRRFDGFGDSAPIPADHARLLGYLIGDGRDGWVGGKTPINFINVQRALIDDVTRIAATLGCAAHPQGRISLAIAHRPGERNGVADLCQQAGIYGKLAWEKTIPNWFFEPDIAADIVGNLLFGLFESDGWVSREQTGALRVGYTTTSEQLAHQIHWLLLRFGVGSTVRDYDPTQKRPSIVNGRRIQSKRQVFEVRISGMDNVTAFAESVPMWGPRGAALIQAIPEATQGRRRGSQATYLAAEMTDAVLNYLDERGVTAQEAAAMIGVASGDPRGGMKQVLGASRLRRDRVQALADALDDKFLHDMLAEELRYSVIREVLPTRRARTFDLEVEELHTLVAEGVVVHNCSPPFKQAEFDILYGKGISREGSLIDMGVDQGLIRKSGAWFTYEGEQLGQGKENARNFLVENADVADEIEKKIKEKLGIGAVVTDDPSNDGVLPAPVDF
GDH-TPI counter: inhibits GDH-TPI coupling enzymes, artifact for Mtb FBA screen; GDH-TPI coupled enzyme counterscreen, NADH absorbance; 360,000 tested, 1.2% active; AID 588335; inhibition, % at 4.8 µM; in the data active = inhibition above about 30%;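 note: 0% = DMSO wells and 100% = wells lacking the enzyme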
Rv3671c inh: Rv3671c (M. tuberculosis) protease inhibition; 320,000 tested, 0.048% active; AID 2606; P9WHR9; inhibition, % at 5.96 µM; in the data active = inhibition above about 38%;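 note: extracellular domain of Rv3671c used as enzyme; 0% = enzyme with DMSO and 100% = no enzyme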
GFP chromo cs: counter-screen GFP chromophore formation inhibition. shares compounds with RecA splice inh. cell-free GFP chromophore formation, fluorescence. EC50, µM. 2,100 tested, 83% active
An asterisk follows results filed as active; ? = inconclusive; / = not tested or not shown. The list is not random: actives were taken first. Their share in the collection is about 4%. Unless noted, the rule behind the calls is not given here.

SMILES	Mtb UGM inh	Mtb FBA inh	Mtb betalactam	RecA splice inh	GDH-TPI counter	Rv3671c inh	GFP chromo cs
CCN1CCC[C@H]1CNCCCn1cnc2c(SC)ncnc21	/	0.8	/	/	2.1	/	/
CC1=NN(c2ccc(N)cc2)C(=O)C1	0.8	0.5	0.4	74.3*	11.2	-8.6	2.92*
CC(=O)OCCCNc1cc(SCc2ccco2)c2nonc2c1[N+](=O)[O-]	2.5	-3.5	97.7	78.2*	17.3	-21.7	13.8*
CC(=O)c1coc2c1cc(O)c1ccccc12	0.1	0.6	?	3.8	4.9	-13.2	/
COc1cc2c(cc1OC)-c1c(OC)c(OC)cc3c1[C@H](C2)N(C)CC3	0.1	6.8	-0.8	34.1*	-0.9	-22.9	21.9*
CC(CNC(=O)C1CCCN(S(=O)(=O)N2CCOCC2)C1)c1ccccc1 (stereo unspecified)	-1.1	0.0	-3.3	-1.2	0.4	2.2	/
O=C(CCCCCN1C(=O)c2cccc3cccc(c23)C1=O)NCc1cccnc1	0.5	10.1	-12.4	-0.1	14.8	2.8	/
CCCc1[nH]nc2c1C(c1cccc(OC(=O)c3ccco3)c1)C(C#N)=C(N)O2 (stereo unspecified)	2.2	-1.6	2.8	58.9*	4.9	-1.6	17.8*
Cc1ccc(S(=O)(=O)NCC(=O)OCc2cc(=O)oc3cc(C)ccc23)cc1	-1.6	3.0	-6.1	/	13.4	-1.4	/
COc1ccc(-c2noc(=O)n2Cc2ccccc2Cl)cc1	2.6	-0.2	3.0	1.4	2.1	1.2	/
CCc1cc(=O)oc2cc(OCC(=O)NCCCN3CCCC3=O)c(Cl)cc12	-0.5	8.3	10.8	0.3	6.8	-3.1	/
CCOC(=O)c1cnc(Cc2ccccc2)[nH]c1=O	3.0	3.2	4.6	2.3	0.8	-5.1	/
CCO/C=C1/C(=O)N(Cc2ccccc2)C(=O)c2ccccc21	-1.5	2.5	1.7	36.3*	-1.1	-104.3	>12
Cc1nn(CC(C)C)c(Cl)c1C(=O)N(C)CC(=O)Nc1ccc(Cl)cc1	/	-0.7	/	/	4.4	/	/
O=S(=O)(Nc1c(O)ccc2ccccc12)c1ccccc1	3.0	-0.3	10.4	93.3*	-7.6	-8.2	2.2*
CCOC(=O)CN1C(=O)C(CC)Oc2ccccc21 (stereo unspecified)	-0.3	-0.3	14.8	2.5	-0.6	1.6	/
C[C@@H]1CN([C@@H](C)CO)C(=O)c2cc(C#CC3CCCCC3)cnc2O[C@@H]1CN(C)S(=O)(=O)c1ccc(F)cc1	/	-1.8	/	/	6.2	/	/
CC(C)C[C@H]1C(=O)N2CCC[C@H]2[C@]2(O)O[C@](NC(=O)[C@@H]3C=C4c5cccc6[nH]cc(c56)C[C@H]4N(C)C3)(C(C)C)C(=O)N12	6.0	13.2	-0.8	/	17.1	-30.1	/
c1ccc2cc(C3OCC4(CCCC4)CO3)ccc2c1	/	3.7	/	/	8.0	/	/
COc1ccc(OC)c(NC(=O)Nc2ccc(O)c3ccccc23)c1	1.3	5.0	3.9	77.8*	3.1	-96.3	1.24*
N#Cc1ccccc1OCC(=O)NNC(=O)CCC1CCCC1	-0.2	2.7	-1.4	/	0.0	-4.2	/
O=C1CC(NC(=O)C(F)(F)F)=NN1c1ccccc1	0.5	3.7	-3.9	89.9*	-1.3	0.3	16.5*
CC(C)C(N)c1csc(Nc2ccc(C(=O)c3ccccc3)cc2)n1 (stereo unspecified)	/	0.8	/	/	22.8	/	/
N#Cc1cccc(NC(=O)CCc2ccc(S(=O)(=O)N3CCOCC3)cc2)c1	0.9	-4.8	-2.2	/	7.0	3.8	/
O=C1/C(=C/c2cccc([N+](=O)[O-])c2)CCc2ccccc21	4.5	1.4	32.6	45.3*	13.2	-1.7	28.6*
SMILES	Mtb UGM inh	Mtb FBA inh	Mtb betalactam	RecA splice inh	GDH-TPI counter	Rv3671c inh	GFP chromo cs
O=C(CCl)N1CCN2C(=O)c3ccccc3C12c1ccc(Cl)cc1 (stereo unspecified)	1.3	1.1	94.5	83.4*	-4.8	4.7	4.21*
Cc1nc(COC(=O)c2cc(O)c3ccccc3c2O)cs1	/	2.9	/	56.0*	3.8	/	6.2*
N#Cc1c(-c2ccccc2)nc(SCC(=O)N2c3ccccc3Sc3ccccc32)[nH]c1=O	0.1	1.5	-6.3	44.2*	12.7	-23.5	10.4*
CC(=O)Nc1c(Br)cc2c(c1Br)C(=O)c1ccccc1-2	/	-4.0	/	/	1.4	/	/
CN1CCN(Cc2cc(=O)oc3ccc(Cl)cc23)CC1	-1.0	2.6	2.5	48.0*	11.7	-4.3	>38
O=C(COC(=O)Cc1ccsc1)Nc1ccc(Cl)cc1F	1.3	-2.7	5.7	/	3.5	3.5	/
OCc1ccccc1SSc1ccccc1CO	-1.4	0.7	29.6	-6.0	1.5	-1.7	/
O=C(CN1C(=O)NC(c2ccc(F)cc2)C1=O)NC1CCCCC1 (stereo unspecified)	0.7	-0.5	-0.6	/	-5.3	-2.6	/
CCOC(=O)CNc1nnc(SCC(=O)OCC)[nH]c1=O	-0.7	3.1	-9.7	41.5*	9.2	-1.2	6.34*
O=C(NC(=S)NNC(=O)c1cc2ccccc2cc1O)c1ccco1	2.0	-6.4	40.1	11.3	20.1	22.5	/
Cc1ccccc1-n1ncc2c([N+](=O)[O-])cc([N+](=O)[O-])cc21	0.2	0.7	98.6	85.2*	15.2	5.1	5.79*
CCCC(=O)OCCNc1cc(Sc2nccn2C)c2nonc2c1[N+](=O)[O-]	-3.1	-6.8	100.5	90.2*	1.9	-1.2	3.88*
CCOc1ccc(N2C(=O)/C(=C\c3ccc(O)c(OC)c3)S(=O)(=O)C2c2cccc([N+](=O)[O-])c2)cc1 (stereo unspecified)	1.0	-16.0	-9.1	88.2*	10.4	-2.4	2.45*
CCS(=O)(=O)c1nc(S(=O)(=O)c2ccc(C)cc2)c(N2CCC3(CC2)OCCO3)s1	0.0	-3.9	1.1	-7.4	28.8	-5.5	/
Cc1ccc(C)c(S(=O)(=O)/N=C2\C=C(NS(=O)(=O)c3ccccc3)C(=O)c3ccccc32)c1	1.4	-7.4	1.1	74.6*	14.9	-46.5	5.38*
CC(=O)n1cc(N(C(=O)CCl)c2ccccc2)c2ccccc21	-3.5	1.6	99.7	85.5*	0.8	-0.8	4.41*
Cc1ccc(C[n+]2c(-c3ccc(C)cc3)cc(-c3ccc(C)cc3)cc2-c2ccc(C)cc2)cc1	-2.3	20.9	100.1	55.6*	8.3	-2.1	14.2*
Cc1[nH]n(-c2ccccc2)c(=O)c1C(C[N+](=O)[O-])c1ccc(F)cc1 (stereo unspecified)	-1.7	-0.5	98.4	76.4*	-2.3	-90.4	22.4*
Cc1cc(Nc2ccc(O)cc2)ccc1N	0.8	/	4.4	/	/	33.4	/
